The target of test [1] is Thyrotropin receptor (Homo sapiens) (UniProt P16473). The experiment in a line: qHTS assay to identify small molecule agonists of the thyroid stimulating hormone receptor (TSHR) signaling pathway (AID 1224843; calls by dose curve; note: nearly all actives have a fitted effect of over 45% in size; note: potency is the fitted concentration of half-maximal effect). In outline: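 Compounds are titrated over 15 concentrations, in triplicate, onto TSHR-HEK293 cells seeded at 800/well. Plates sit 30 min at room temperature before cAMP-d2 and anti-cAMP cryptate are added; signal is read after a further hour.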
Sequence of Thyrotropin receptor (Homo sapiens) (P16473 whole entry, looked up): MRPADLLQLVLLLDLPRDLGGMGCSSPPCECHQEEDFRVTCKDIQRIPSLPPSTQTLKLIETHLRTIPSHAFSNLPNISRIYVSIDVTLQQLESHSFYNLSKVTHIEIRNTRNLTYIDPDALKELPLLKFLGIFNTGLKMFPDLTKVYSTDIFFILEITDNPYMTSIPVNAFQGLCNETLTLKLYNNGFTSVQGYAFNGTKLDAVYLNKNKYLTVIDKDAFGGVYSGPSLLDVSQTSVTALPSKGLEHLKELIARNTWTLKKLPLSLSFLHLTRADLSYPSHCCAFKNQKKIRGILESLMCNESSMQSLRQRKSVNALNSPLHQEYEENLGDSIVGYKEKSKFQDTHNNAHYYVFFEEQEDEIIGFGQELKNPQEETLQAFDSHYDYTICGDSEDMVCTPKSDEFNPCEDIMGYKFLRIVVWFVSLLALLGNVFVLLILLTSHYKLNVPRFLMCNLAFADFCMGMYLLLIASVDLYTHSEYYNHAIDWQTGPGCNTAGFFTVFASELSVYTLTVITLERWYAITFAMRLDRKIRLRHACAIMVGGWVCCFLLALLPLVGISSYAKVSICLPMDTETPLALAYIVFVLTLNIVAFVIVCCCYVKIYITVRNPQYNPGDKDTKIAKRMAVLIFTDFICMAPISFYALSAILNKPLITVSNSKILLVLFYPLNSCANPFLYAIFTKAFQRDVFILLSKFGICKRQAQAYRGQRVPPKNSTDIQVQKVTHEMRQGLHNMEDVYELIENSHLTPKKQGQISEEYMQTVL
For orientation: Quantitative high-throughput screening tests each substance at several concentrations.

A short description of test [2]: qHTS assay to identify small molecule agonists of the hypoxia (HIF-1) signaling pathway - cell viability counter screen (AID 1224844; calls by dose curve; note: nearly all actives have a fitted effect of over 50% in size). Summed up:
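Cytotoxicity was measured in parallel with the HRE-driven beta-lactamase readout: after 17 hrs of compound exposure at 37C, HRE-bla ME-180 cells received CellTiter-Glo and luminescence was recorded 30 min later.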

Test [3] can be described thus: qHTS assay to identify small molecule agonists of H2AX (AID 1224845; active = well fitted activation curve with a large enough effect in the signal ratio in the repeat runs, not every such curve was filed as active; the % refers to the signal ratio). In outline:
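Wild-type CHO-K1 cells plated overnight, then exposed 3 hr at 37C to compounds at 15 concentrations (0.76% DMSO). Lysed, then HTRF anti-pH2AX(S139)-cryptate/anti-H2AX-d2 detection after 24 hr at room temperature; emissions 665 and 620 nm.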

Test [4] in a line: qHTS assay to identify small molecule agonists of H2AX - cell viability counter screen (AID 1224847; calls by dose curve; note: top concentration of the series differs between compounds; nearly all actives have a fitted effect of over 30% in size). Summed up:
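Read-out: CellTiter-Glo luminescence, 30 min RT. Cells: wild-type CHO-K1, 1000/well, 10% FBS, plated overnight at 37C. Treatment: 15 concentrations, 3 hr, 37C, 0.76% DMSO.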

Test [5] is described as follows: qHTS RealTime-Glo MT Cell Viability Assay in HepG2 cells - 24 hour (AID 1224867). Note: nearly all actives have a fitted effect of over 50% in size. In outline:
(§1)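 Cells + NanoLuc/prosubstrate dispensed (600 cells/well) → 5 h at 37 C/5% CO2 → compounds in DMSO transferred → 40 h incubation at 37 C, luminescence read at 0, 8, 16, 24, 32, 40 h.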

The nature of test [6]: qHTS RealTime-Glo MT Cell Viability Assay in HEK293 cells - 32 hour (AID 1224868). Note: top concentration of the series differs between compounds; nearly all actives have a fitted effect of over 50% in size. Summed up: (§2)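 Tox21 10K qHTS, HEK293, 600 cells/well, RealTime-Glo reagent co-dispensed with cells; 5 h preincubation, compound by pintool, 37 C, luminescence at 0–40 h.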
Test [7] can be described thus: A CellTox Green Cytotoxicity Assay to monitor cytotoxicity in HEK293 cells - 0 hour (AID 1224869). Note: nearly all actives have a fitted effect of over 50% in size. In outline: (§3)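 Cells (HEK293, 600/well) and dye reagent are dispensed together. After 5 h at 37 C, 23 nL compound is pinned in. Plates stay at 37 C for 40 h with fluorescence read at 0h, 8h, 16h, 24h, 32h and 40h.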
A short description of test [8]: A CellTox Green Cytotoxicity Assay to monitor cytotoxicity in HEK293 cells - 40 hour (AID 1224871). Note: nearly all actives have a fitted effect of over 45% in size. Summed up:
as §3

Test [9] in a line: qHTS RealTime-Glo MT Cell Viability Assay in HEK293 cells - 16 hour (AID 1224872). In outline: as §2
Test [10] in a line: qHTS RealTime-Glo MT Cell Viability Assay in HepG2 cells - 8 hour (AID 1224873). Note: nearly all actives have a fitted effect of over 55% in size. In outline:
(§4)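 HepG2 cells mixed with RealTime-Glo MT reagents (NanoLuc plus cell-permeant prosubstrate) were seeded at 600 cells/well, incubated 5 h at 37 C/5% CO2, then pinned with compounds in DMSO; nonlytic luminescence tracked viability during 40 h treatment.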

A short description of test [11]: qHTS RealTime-Glo MT Cell Viability Assay in HEK293 cells - 40 hour (AID 1224874). Note: nearly all actives have a fitted effect of over 50% in size. Conditions: RealTime-Glo luminescence; max response: stronger effect = lower value. Summed up:
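Real-time viability in HEK293: signal arises when living cells convert a prosubstrate for NanoLuc in the medium, so luminescence tracks viable cell number. Compound (23 nL, DMSO) added 5 h post-seeding; kinetic reads at 0–40 h, 37 C.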

Test [12] in a line: A CellTox Green Cytotoxicity Assay to monitor cytotoxicity in HEK293 cells - 24 hour (AID 1224875). Note: series mostly up to about 77 µM; nearly all actives have a fitted effect of over 45% in size. Summed up:
as §3

Test [13] can be described thus: A CellTox Green Cytotoxicity Assay to monitor cytotoxicity in HepG2 cells - 16 hour (AID 1224876). Note: nearly all actives have a fitted effect of over 45% in size. In outline:
(§5)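 Cells and non-lytic dye reagent are dispensed together (600 HepG2 cells/well) and incubated 5 h before DMSO compound transfer. Kinetic fluorescence is then recorded in the same wells during 40 h at 37 C.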

A short description of test [14]: qHTS RealTime-Glo MT Cell Viability Assay in HepG2 cells - 32 hour (AID 1224877). Note: nearly all actives have a fitted effect of over 55% in size. Summed up:
as §1

Test [15] in a line: A CellTox Green Cytotoxicity Assay to monitor cytotoxicity in HepG2 cells - 24 hour (AID 1224878). Note: nearly all actives have a fitted effect of over 45% in size. In outline: as §5
Test [16] is described as follows: A CellTox Green Cytotoxicity Assay to monitor cytotoxicity in HepG2 cells - 40 hour (AID 1224879). Note: nearly all actives have a fitted effect of over 40% in size. In outline:
as §5

A short description of test [17]: qHTS assay to identify small molecule agonists of the hypoxia (HIF-1) signaling pathway (AID 1224846; active = well fitted activation curve with a large enough effect in the signal ratio in the repeat runs, not every such curve was filed as active; the % refers to the signal ratio). In outline:
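Compounds from the Tox21 10K library, dissolved in DMSO, are tested for induction of a hypoxia response element–controlled beta-lactamase reporter in ME-180 cells. Exposure lasts 17 hrs at 37C after a 5 hr settling period, followed by CCF4-AM FRET substrate.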

Test [18] is described as follows: qHTS RealTime-Glo MT Cell Viability Assay in HepG2 cells - 40 hour (AID 1224870). Note: nearly all actives have a fitted effect of over 50% in size. Summed up: as §4

Values without a mark were called inactive. Inconclusive results are not listed. The source made the active and inactive calls. Unless noted, calls come from the whole dose curve; as a rule, active = well fitted curve in the direction sought with a large enough effect in the repeat runs; inconclusive = weak or mixed curves; inactive = no such curve, though single readings can be large; an effect the other way counts as inactive or inconclusive.
% is set by controls: 0 for no effect and ±100 for the full control effect.

For the compound `CC(C)(C(=O)c1cccnc1)c1cccnc1`, the Potency entry in test [1], in test [2], in test [3], in test [4], in test [5] and in test [6] was “inactive” throughout. For the same compound, the Potency entry in test [7], in test [8], in test [9], in test [10], in [12] and in test [13] was “inactive” in each case. Also, the Potency result in test [14], in test [15] and in [16] was “inactive” each time. For the same compound, the max response in test [11] is 6.53%.
Take `CC1=C2[C@@H]([C@H](C)CC[C@H]2/C=C(\C)C(=O)O)[C@H](O)C1`: the Potency result in test [1], in test [2], in [4], in test [5], in test [6] and in test [7] was “inactive” throughout. In addition, the Potency result in test [18], in test [9], in [10], in test [12], in test [13] and in test [14] was “inactive” each time. The Potency entry in test [15] and in test [16] was “inactive” each time. Further, the result in [17] was inactive. In addition, in test [11], the max response is -2.63%.
In the case of `NC(=O)c1ccccc1[N+](=O)[O-]`, the Potency result in [1], in test [2], in [4], in [5], in test [6] and in test [7] was “inactive” throughout. The Potency result in [18], in test [8], in test [9], in test [10], in test [12] and in [13] was “inactive” each time. Besides, the Potency result in test [14], in [15] and in test [16] was “inactive” each time. Also, the compound was classed as inactive in test [17]. Also, in [11], the max response is 13.7%.
Consider `COC(OC)OC`, for which the Potency entry in test [1], in test [2], in [3], in test [4], in test [5] and in [6] was “inactive” in each case. The Potency entry in [7], in test [8], in [9], in [10], in test [12] and in test [14] was “inactive” each time. Also, the Potency result in [15] and in test [16] was “inactive” in each case. For the same compound, the max response in test [11] was 11.5%.
Consider `Cc1cc(CCC(=O)OCCOCCOCCOC(=O)CCc2cc(C)c(O)c(C(C)(C)C)c2)cc(C(C)(C)C)c1O`, for which the Potency in test [1] was 15 µM (active). Moreover, the Potency result in [2], in [3], in [4], in test [5], in test [6] and in test [7] was “inactive” throughout. For the same compound, the Potency result in test [18], in test [8], in test [9], in test [10], in test [12] and in test [13] was “inactive” in each case. Besides, the Potency entry in [14], in test [15] and in test [16] was “inactive” each time. In addition, in test [11], the max response is 6.66%.
Regarding `O=S(=O)(O)CO`, the Potency result in test [1], in test [2], in test [4], in [5], in [6] and in [7] was “inactive” in each case. For the same compound, the Potency entry in [18], in test [8], in test [9], in test [10], in test [12] and in [13] was “inactive” in each case. Besides, the Potency entry in test [14], in test [15] and in [16] was “inactive” throughout. For the same compound, the compound was classed as inactive in test [17]. In addition, the max response in test [11] was 4.46%.
As to `CCCCCCCCCCCCCOC(=O)CCSCCC(=O)OCCCCCCCCCCCCC`, the activation in test [1] was -1.63% [at 19 µM]. Further, the activity change, negative = cytotoxicity is 4.03% [at 15.8 µM] in [2], -1.78% [at 31.6 µM] in [4] and -1.74% [at 15.8 µM] in test [9]. For the same compound, in [3], the activation (H2AX phosphorylation) is 0.898% [at 31.6 µM]. Also, the activity change, negative = cytotoxic in test [6] is -0.356% [at 15.8 µM]; in test [18] it was 6.27% [at 15.8 µM]; in test [14] it was 0.647% [at 15.8 µM]. Further, the results for the cytotoxicity in test [7] and in [15] were 6.82% [at 15.8 µM] and -0.358% [at 15.8 µM], respectively. The values for the cytotoxicity increase in test [8] and in test [16] were 7.8% [at 15.8 µM] and -4.11% [at 15.8 µM], respectively. In addition, the viability change, negative = cytotoxic in test [10] was -12% [at 15.8 µM]. In addition, the max response in test [11] is -0.06%. The activity change in test [12] is 16% [at 15.8 µM, stronger effect = higher value].
